Hits are enriched below; roughly 14% of the tested compounds scored in any of these assays.
Pf growth 48h – Primary qHTS for delayed death inhibitors of the malarial parasite plastid, 48 hour incubation | P. falciparum luciferase growth in erythrocytes, 48 h | Potency, µM (doses to about 28.7 µM), most hits filed as inhibitors | actives 5.9% (n = 310,000)
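First compound was added to culture medium, then infected red cells at 0.1% parasitemia and 2% hematocrit (final). After incubation at 37 C under 5% CO2, luciferase detection reagent was dispensed and light output recorded.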
HCV inhibitor – qHTS Assay for Inhibitors of Hepatitis C Virus (HCV); Potency, µM (series often up to 41.8 µM), usual class: inhibitors; actives 3.4% (n = 340,000); AID 651820, 2012; Huh7.5.1 HCVcc-Cre infection, luciferase reporter, 44 h
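Whole-lifecycle infectious HCVcc-Cre system; cells 1,000/well, compound then virus (~0.5 moi) added 4 h after plating, 44 h culture. Luciferase read 15 sec following 15 min substrate incubation, room temp.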
Pf growth 96h – Primary qHTS for delayed death inhibitors of the malarial parasite plastid, 96 hour incubation | P. falciparum luciferase reporter growth, 96 h | Potency, µM (highest dose often 28.7 µM), most hits filed as inhibitors | actives 6.9% (n = 320,000) | AID 504834, 2011
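Erythrocytes infected with luciferase-expressing P. falciparum were dispensed at 2% hematocrit and 0.05% parasitemia (final), then incubated with compounds 96 hours at 37 C in 5% CO2. Luminescence after detection reagent addition reported growth.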
Marburg entry inh – qHTS for inhibitors of binding or entry into cells for Marburg Virus. Marburg virus pseudotyped entry inhibition, cell reporter. Potency, µM (highest dose often 37.8 µM), actives largely listed as inhibitors. actives 1.8% (n = 300,000); calls by dose curve; tested in HEK293 cells
LASV entry inh – qHTS for Inhibitors of binding or entry into cells for Lassa Virus. Lassa virus pseudotype entry inhibition, cell reporter. Potency, µM (highest dose often 37.9 µM), most hits filed as inhibitors. actives 1.2% (n = 300,000); calls by dose curve; tested in HEK293 cells; further: nearly all actives have a fitted effect of over 50% in size
HCMV inh – qHTS Assay for inhibitors of the human cytomegalovirus (HCMV); AID 1259415, 2018; HFF cells, HCMV-luciferase reporter, 72 h; hits give low values; actives 4.5% (n = 410,000); activity change, negative = inhibition, % at 57.5 µM; in the data active means activity change below about -60%; inconclusive means no clear call, values can overlap the other calls; inactive means above about -39%
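Human foreskin fibroblasts infected with luciferase-reporter HCMV at MOI 1 PFU/cell, compounds at two doses. Luciferase measured 72 h post infection; normalized to buffer-only basal and Salinomycin (10uM) controls.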
Each line names hits and unclear results; the compound was inactive in the other large screens. Unless noted, the call rests on the fitted dose curve; in most records, active means well fitted inhibition curve with a large enough effect; inconclusive means small, poorly fitted or top-dose-only effect, or another doubt; inactive means no such curve, though single readings can be large or run the other way.

CCC(Oc1ccccc1)C(=O)Nc1cc(-c2ccccc2F)nn1-c1ccccc1 (stereo not drawn)	none (no result: Pf growth 48h, HCV inhibitor, Pf growth 96h, Marburg entry inh)
Cc1[nH]c2ccccc2c1/C=N/NC(=O)c1cccc(Br)c1	none (no result: HCMV inh)
COc1ccccc1-n1c(/C=C/c2ccccc2)nc2ccccc2c1=O	none (no result: Pf growth 48h, HCV inhibitor, Pf growth 96h, Marburg entry inh)
CCN1CCN(CC(=O)Nc2sc3c(c2C#N)CCC(C)C3)CC1 (stereo not drawn)	HCV inhibitor 35µM, Pf growth 96h inconclusive, Marburg entry inh inconclusive (no result: Pf growth 48h)
Cc1ccc(C)c(CSc2c(C(C)C)cnc3c2c(=O)n(C)c(=O)n3C)c1	none (no result: Pf growth 48h, HCV inhibitor, Pf growth 96h, Marburg entry inh)
CCCC(=O)Nc1sc2c(c1C#N)CCCCC2	HCV inhibitor inconclusive, LASV entry inh inconclusive
COCC(C)n1c(C)cc(C(=O)COC(=O)c2c(NC(C)=O)sc(C)c2C)c1C (stereo not drawn)	HCV inhibitor inconclusive, Marburg entry inh 2.6µM, LASV entry inh inconclusive
CC1(C)O[C@@H](CC(=O)O)[C@]23CO[C@H](C(=O)[C@]4(C)C2CC[C@@]2(C)[C@H](c5ccoc5)OC(=O)C5O[C@]524)[C@@H]13 (stereo partly drawn)	HCMV inh inconclusive (no result: Pf growth 48h, Pf growth 96h, Marburg entry inh, LASV entry inh)
COc1ccc(/C=N/NC(=O)c2cccc(Br)c2)cc1Cn1cc(Cl)cn1	HCV inhibitor inconclusive, Pf growth 96h inconclusive, Marburg entry inh 7.08µM, LASV entry inh inconclusive
Cc1c(C(=O)N2CCCCC2)c(S(=O)(=O)NCc2ccccc2Cl)c(C)n1C	Pf growth 96h 13µM
Cc1cc(C(=O)COC(=O)c2ccccc2O)c(C)n1Cc1cccs1	HCV inhibitor inconclusive, Marburg entry inh 0.82µM, LASV entry inh 0.33µM, HCMV inh -103 (no result: Pf growth 96h)
O=c1c2ccccc2nc(/C=C/c2ccccc2)n1-c1ccccc1O	Pf growth 48h 9.3µM, Pf growth 96h inconclusive, Marburg entry inh inconclusive, LASV entry inh inconclusive, HCMV inh -95
O=C(Nc1cccc(C(F)(F)F)c1)c1ccc2c(c1)nnn2C1CCCC1	none (no result: Pf growth 48h, HCV inhibitor, Pf growth 96h, Marburg entry inh)
CCCn1cc2c3c(cccc31)C1CC(C)CN(C)C1C2 (stereo not drawn)	Pf growth 48h inconclusive, Pf growth 96h 12µM (no result: HCV inhibitor, Marburg entry inh, LASV entry inh, HCMV inh)
CCOc1ccc(-n2c(SCc3ccc(C(=O)OC)o3)nc3c([nH]c4ccccc43)c2=O)cc1	none (no result: Pf growth 48h, HCV inhibitor, Pf growth 96h, Marburg entry inh)
N#Cc1c(NC(=O)COC(=O)c2ccc(O)cc2O)sc2c1CCC2	HCV inhibitor 7.1µM, Pf growth 96h inconclusive, HCMV inh inconclusive (no result: Marburg entry inh, LASV entry inh)
CC(C)CN1CC(C)C(=O)NC1=S (stereo not drawn)	none (no result: Pf growth 48h, Pf growth 96h)
O=c1c2ccccc2nc(/C=C/c2ccc(O)cc2)n1-c1ccccc1O	Pf growth 48h 9.3µM, Pf growth 96h inconclusive (no result: Marburg entry inh, LASV entry inh)
CCCCCCN1C[C@@H](n2cc(-c3ccc(F)cc3)nn2)[C@H](O)C[C@@H]1c1ccc(Cl)cc1	HCMV inh -95 (no result: Pf growth 48h, HCV inhibitor, Pf growth 96h, Marburg entry inh, LASV entry inh)
Cc1cc(Cl)ccc1OCC(=O)Nc1ccc2oc(=O)ccc2c1	HCV inhibitor inconclusive, Pf growth 96h 12µM, Marburg entry inh inconclusive (no result: LASV entry inh)
CC(C)(C)n1nnnc1C(c1cccs1)N(Cc1ccccc1)Cc1cccnc1 (stereo not drawn)	Pf growth 48h inconclusive
CCCn1c(N)c(N(CCOC)C(=O)CSc2cc(C)c3ccccc3n2)c(=O)[nH]c1=O	none (no result: Pf growth 48h, Pf growth 96h)
CC(C)c1ccc(OCC(=O)Nc2ccc3oc(=O)ccc3c2)cc1	HCV inhibitor inconclusive, Pf growth 96h 3.3µM (no result: LASV entry inh)
Cc1cccc(NC(=O)c2ccc(Cl)c(S(=O)(=O)N3CCc4ccccc43)c2)n1	Pf growth 48h 12µM, HCV inhibitor inconclusive, Pf growth 96h 12µM, HCMV inh -65 (no result: Marburg entry inh, LASV entry inh)
CCCCN1c2cc(C)c(O)cc2C(C(=O)OCC)C1C (stereo not drawn)	Pf growth 48h 2.1µM, HCV inhibitor inconclusive
CC(C)(C)c1ccc(C(=O)OCC(=O)Nc2sc3c(c2C#N)CCC3)cc1	Pf growth 96h inconclusive, Marburg entry inh inconclusive
O=C(NCc1cccc(Br)c1)c1cccn1-c1nnc(N2CCCCC2)s1	none (no result: Pf growth 48h, HCV inhibitor, Pf growth 96h, Marburg entry inh)
Cc1ccc(-c2csc3ncnc(Nc4ccc(N5CCOCC5)cc4)c23)cc1	Pf growth 48h inconclusive, HCV inhibitor inconclusive, Pf growth 96h inconclusive, Marburg entry inh inconclusive, LASV entry inh 13µM, HCMV inh -90
Oc1c(C(c2ccccn2)N2CCC(Cc3ccccc3)CC2)cc(Cl)c2cccnc12 (stereo not drawn)	Pf growth 48h 2.9µM, HCV inhibitor 18µM, Marburg entry inh inconclusive, LASV entry inh inconclusive, HCMV inh -90
CC(C)(C)C1CCc2c(sc(NC(=O)CSc3ncn[nH]3)c2C#N)C1 (stereo not drawn)	HCV inhibitor inconclusive, LASV entry inh inconclusive
O=C(O)CN=C(Nc1cc(Cl)cc(Cl)c1)NC(c1ccccc1)c1ccccc1	none (no result: Pf growth 48h, HCV inhibitor, Pf growth 96h, Marburg entry inh, LASV entry inh)
CCc1nnc(NC(=O)c2ccc(Cl)c(S(=O)(=O)N3CCc4ccccc43)c2)s1	Pf growth 96h inconclusive, Marburg entry inh inconclusive (no result: Pf growth 48h)
CCOC(=O)N=Nc1c(O)n(C)c2ccccc12	Marburg entry inh inconclusive
CC(C(=O)NC1CCCC1)N1CCN(Cc2ccccc2)CC1 (stereo not drawn)	none
CN(C)Cc1ccccc1Sc1ccc(O)cc1O	none
COc1ccc2ccccc2c1/C=N/NC(=O)c1cccc(Br)c1	HCV inhibitor inconclusive, HCMV inh -67.3
Cn1nnnc1SCC(=O)Nc1nc2c(s1)CCCC2	Marburg entry inh inconclusive (no result: Pf growth 48h)
COc1ccc(N(C(=O)c2cc(OC)c(OC)c(OC)c2)S(=O)(=O)c2ccc(C)cc2)cc1	LASV entry inh inconclusive (no result: Pf growth 48h, HCV inhibitor, Pf growth 96h, Marburg entry inh)
CC(C)(C)n1nnnc1C(c1cccs1)N(Cc1ccc(Cl)cc1)CC1CCCO1 (stereo not drawn)	Pf growth 48h 13µM, HCV inhibitor inconclusive, Pf growth 96h inconclusive, Marburg entry inh inconclusive, LASV entry inh inconclusive, HCMV inh -70
Cc1cc(N2CCCCC2)n2ncc(-c3ccc(Cl)cc3)c2n1	Marburg entry inh inconclusive, LASV entry inh inconclusive (no result: Pf growth 48h)
Cc1cccc(NC(=O)c2cc(S(=O)(=O)N3CCCCC3)ccc2Cl)n1	Pf growth 48h 9.3µM, Pf growth 96h inconclusive
Cc1ccnc(SCC(=O)Nc2sc3c(c2C#N)CCCC3)n1	Pf growth 48h inconclusive, HCV inhibitor 7.9µM
